Experimental data as given in PubChem BioAssay (EPA / NIEHS).
Activity calls are given as the source filed them. The calls were made as follows: active = hit-call score of the fitted dose curve at least 0.9, where 1 is the maximum; inactive = score below 0.9.

What was measured:
Details in all cases: mRNA level, 48 h; actives raise or lower the signal
[1] = read-out: Paternally Expressed 10 (PEG10), PEG10 (gene 23089); test: LTEA_HepaRG_PEG10: Life Technologies and Expression Analysis (LTEA) Assay for Paternally Expressed 10 (PEG10) using HepaRG (AID 2283520)
Summary of the method: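 Differentiated HepaRG cells, plated 48 h then switched to serum-free induction medium, were exposed in duplicate for 48 h to eight half-log concentrations topping at 100 uM in 0.5% DMSO. PEG10 mRNA was quantified by TaqMan qRT-PCR, normalised to ACTB, GAPDH and POLR2A.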

[2] = read-out: Nuclear factor NF-kappa-B p105 subunit (Homo sapiens) (UniProt P19838); test: LTEA_HepaRG_NFKB1: Life Technologies and Expression Analysis (LTEA) Assay for Nuclear Factor Kappa B Subunit 1 (NFKB1) using HepaRG (AID 2283521);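 also: TaqMan qRT-PCR transcript normalised to ACTB GAPDH and POLR2A housekeeping genes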
Summary of the method: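 Human HepaRG cells receive eight half-log concentrations, highest 100 uM, for 48 h. NFKB1 expression is then quantified by qRT-PCR and analysed for up- or down-regulation relative to 0.5% DMSO vehicle.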

[3] = read-out: Protein phosphatase 2A (PPP2R4), PTPA (gene 5524); test: LTEA_HepaRG_PPP2R4: Life Technologies and Expression Analysis (LTEA) Assay for Protein phosphatase 2A (PPP2R4) using HepaRG (AID 2283522)
Summary of the method: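 Differentiated HepaRG cells in serum-free induction medium were exposed in duplicate for 48 h to eight concentrations, top 100 uM with half-log dilutions, in 0.5% DMSO. PPP2R4 mRNA was quantified by TaqMan qRT-PCR, normalized to ACTB, GAPDH and POLR2A.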

[4] = read-out: Phosphatase and tensin (PTEN), PTEN (gene 5728); test: LTEA_HepaRG_PTEN: Life Technologies and Expression Analysis (LTEA) Assay for Phosphatase and tensin (PTEN) using HepaRG (AID 2283523)
Summary of the method: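 HepaRG cells, 48 h after plating, exposed in duplicate for 48 h in serum-free induction medium to 8 half-log concentrations up to 100 uM (0.5% DMSO). PTEN mRNA by qRT-PCR, normalized to ACTB, GAPDH, POLR2A; bidirectional fit versus DMSO.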

[5] = read-out: solute carrier (SLC22A1), SLC22A1 (gene 6580); test: LTEA_HepaRG_SLC22A1: Life Technologies and Expression Analysis (LTEA) Assay for solute carrier (SLC22A1) using HepaRG (AID 2283524)
Summary of the method: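 Differentiated human HepaRG cells in serum-free induction medium, exposed 48 h in duplicate to 8-point half-log series from 100 µM top in 0.5% DMSO. SLC22A1 mRNA by TaqMan qRT-PCR normalized to ACTB, GAPDH, POLR2A; bidirectional fit versus DMSO.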

[6] = read-out: Pyruvate Dehydrogenase Kinase 4 (PDK4), PDK4 (gene 5166); test: LTEA_HepaRG_PDK4: Life Technologies and Expression Analysis (LTEA) Assay for Pyruvate Dehydrogenase Kinase 4 (PDK4) using HepaRG (AID 2283525)
Summary of the method: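 HepaRG cells plated 48 h, then switched to serum-free induction medium and exposed in duplicate for 48 h to 8 half-log concentrations from 100 uM in 0.5% DMSO. PDK4 mRNA measured by qRT-PCR, normalized to ACTB, GAPDH and POLR2A; bidirectional fit versus DMSO.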

[7] = read-out: NAD(P)H dehydrogenase [quinone] 1 (NQO1), NQO1 (gene 1728); test: LTEA_HepaRG_NQO1: Life Technologies and Expression Analysis (LTEA) Assay for NAD(P)H dehydrogenase [quinone] 1 (NQO1) using HepaRG (AID 2283526)
Summary of the method: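 Differentiated HepaRG cells, plated 48 h and then switched to serum-free induction medium, were exposed in duplicate for 48 h to 8-point half-log concentrations up to 100 uM in 0.5% DMSO. mRNA measured by qRT-PCR, normalized to ACTB, GAPDH, POLR2A; bidirectional fit versus DMSO.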

[8] = read-out: Nuclear factor erythroid 2-related factor 2 (Homo sapiens) (UniProt Q16236); test: LTEA_HepaRG_NFE2L2: Life Technologies and Expression Analysis (LTEA) Assay for Nuclear factor erythroid 2-related factor 2 (NFE2L2) Transcription Factor using HepaRG (AID 2283527);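 as to outcome: TaqMan qRT-PCR transcript level normalised to ACTB GAPDH and POLR2A housekeeping genes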
Summary of the method: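 Differentiated human HepaRG cells, serum-free induction medium, exposed 48 h in duplicate to eight half-log concentrations up to 100 uM in 0.5% DMSO. NFE2L2 mRNA by Fluidigm TaqMan qRT-PCR, normalised to ACTB, GAPDH, POLR2A; bidirectional change versus DMSO.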

[9] = read-out: succinate dehydrogenase complex iron sulfur subunit B (SDHB), SDHB (gene 6390); test: LTEA_HepaRG_SDHB: Life Technologies and Expression Analysis (LTEA) Assay for succinate dehydrogenase complex iron sulfur subunit B (SDHB) using HepaRG (AID 2283528)
Summary of the method: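 A human HepaRG culture in serum-free induction medium received test chemicals for 48 h over an eight-point range capped at 100 uM. SDHB expression change was quantified by qRT-PCR.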

[10] = read-out: Signal transducer and activator of transcription 3 (Homo sapiens) (UniProt P40763); test: LTEA_HepaRG_STAT3: Life Technologies and Expression Analysis (LTEA) Assay for Signal transducer and activator of transcription (STAT3) using HepaRG (AID 2283529)
Summary of the method: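 Differentiated HepaRG cells, serum-free induction medium, dosed 48 h in duplicate, 8 half-log concentrations from 100 uM in 0.5% DMSO. STAT3 mRNA by qRT-PCR, normalised to ACTB, GAPDH, POLR2A; bidirectional fit versus DMSO.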

Sequence of Signal transducer and activator of transcription 3 (Homo sapiens) (P40763 whole entry, looked up): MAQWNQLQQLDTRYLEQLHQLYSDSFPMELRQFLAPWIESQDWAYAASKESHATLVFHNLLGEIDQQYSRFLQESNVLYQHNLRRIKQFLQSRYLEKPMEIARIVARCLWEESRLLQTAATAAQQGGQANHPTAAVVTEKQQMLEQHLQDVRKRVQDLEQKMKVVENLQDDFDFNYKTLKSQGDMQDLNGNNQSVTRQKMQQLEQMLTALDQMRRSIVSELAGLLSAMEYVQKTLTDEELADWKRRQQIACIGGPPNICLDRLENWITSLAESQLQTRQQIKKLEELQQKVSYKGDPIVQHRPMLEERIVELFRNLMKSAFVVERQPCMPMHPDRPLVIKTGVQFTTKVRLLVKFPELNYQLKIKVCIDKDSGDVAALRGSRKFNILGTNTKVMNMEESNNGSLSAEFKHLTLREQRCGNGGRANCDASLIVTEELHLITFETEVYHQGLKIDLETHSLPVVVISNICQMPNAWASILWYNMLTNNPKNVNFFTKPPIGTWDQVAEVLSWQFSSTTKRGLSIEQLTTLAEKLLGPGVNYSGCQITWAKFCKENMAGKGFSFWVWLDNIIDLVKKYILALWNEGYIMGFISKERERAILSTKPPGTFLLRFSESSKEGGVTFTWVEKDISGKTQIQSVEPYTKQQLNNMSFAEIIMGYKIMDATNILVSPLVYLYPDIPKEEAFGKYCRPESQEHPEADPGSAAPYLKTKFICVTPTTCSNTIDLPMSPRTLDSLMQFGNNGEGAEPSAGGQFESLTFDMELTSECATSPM
Sequence of Nuclear factor erythroid 2-related factor 2 (Homo sapiens) (Q16236 whole entry, looked up): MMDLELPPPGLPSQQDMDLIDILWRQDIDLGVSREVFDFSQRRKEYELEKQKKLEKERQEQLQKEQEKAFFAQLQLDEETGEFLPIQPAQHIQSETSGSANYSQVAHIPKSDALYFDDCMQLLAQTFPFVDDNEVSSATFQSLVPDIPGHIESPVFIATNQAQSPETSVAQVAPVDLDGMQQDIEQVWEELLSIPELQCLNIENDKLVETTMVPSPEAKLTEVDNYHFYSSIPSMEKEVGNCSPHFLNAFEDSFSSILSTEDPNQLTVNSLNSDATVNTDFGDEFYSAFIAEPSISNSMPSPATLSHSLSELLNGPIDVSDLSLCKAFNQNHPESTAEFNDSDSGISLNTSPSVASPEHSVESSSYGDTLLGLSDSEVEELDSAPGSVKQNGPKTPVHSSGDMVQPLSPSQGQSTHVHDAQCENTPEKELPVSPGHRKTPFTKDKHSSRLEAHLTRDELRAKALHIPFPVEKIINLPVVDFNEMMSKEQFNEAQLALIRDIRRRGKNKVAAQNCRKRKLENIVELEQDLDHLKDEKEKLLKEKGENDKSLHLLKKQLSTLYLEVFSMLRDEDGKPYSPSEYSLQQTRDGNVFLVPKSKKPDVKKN
Sequence of Nuclear factor NF-kappa-B p105 subunit (Homo sapiens) (P19838 whole entry, looked up): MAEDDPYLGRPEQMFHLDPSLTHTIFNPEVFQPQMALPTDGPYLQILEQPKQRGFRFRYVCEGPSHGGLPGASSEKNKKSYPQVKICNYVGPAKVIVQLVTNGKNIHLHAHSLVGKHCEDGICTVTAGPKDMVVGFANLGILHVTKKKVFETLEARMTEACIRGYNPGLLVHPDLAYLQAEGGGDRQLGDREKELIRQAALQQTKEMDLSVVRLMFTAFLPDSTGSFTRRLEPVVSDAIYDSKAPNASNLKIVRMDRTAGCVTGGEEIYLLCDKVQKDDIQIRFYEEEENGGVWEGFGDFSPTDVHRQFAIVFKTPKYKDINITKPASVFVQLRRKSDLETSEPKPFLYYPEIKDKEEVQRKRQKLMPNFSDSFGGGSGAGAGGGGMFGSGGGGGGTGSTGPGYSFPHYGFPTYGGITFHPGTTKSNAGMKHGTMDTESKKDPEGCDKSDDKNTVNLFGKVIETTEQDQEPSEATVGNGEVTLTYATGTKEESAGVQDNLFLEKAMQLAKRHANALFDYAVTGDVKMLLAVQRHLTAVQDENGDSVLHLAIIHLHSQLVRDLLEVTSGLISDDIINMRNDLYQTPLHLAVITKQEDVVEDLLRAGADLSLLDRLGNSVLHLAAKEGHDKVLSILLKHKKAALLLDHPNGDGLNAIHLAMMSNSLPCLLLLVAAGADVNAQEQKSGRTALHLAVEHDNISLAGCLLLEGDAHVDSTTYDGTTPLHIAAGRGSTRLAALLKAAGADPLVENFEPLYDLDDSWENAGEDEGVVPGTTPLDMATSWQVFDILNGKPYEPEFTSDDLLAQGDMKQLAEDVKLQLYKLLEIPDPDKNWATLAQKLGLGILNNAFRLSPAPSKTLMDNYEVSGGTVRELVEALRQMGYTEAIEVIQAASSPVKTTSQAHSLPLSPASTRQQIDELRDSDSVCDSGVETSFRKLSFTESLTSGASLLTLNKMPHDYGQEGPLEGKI

SMILES | outcome [1] | outcome [2] | outcome [3] | outcome [4] | outcome [5] | outcome [6] | outcome [7] | outcome [8] | outcome [9] | outcome [10] | AC50 [1] | AC50 [6] | AC50 [5] | AC50 [8] | AC50 [10]
Nc1c(Cl)c(Cl)nc(C(=O)O)c1Cl | inactive | inactive | inactive | inactive | inactive | inactive | inactive | inactive | inactive | inactive | – | – | – | – | –
CCOC(=O)C(C)OC(=O)c1cc(Oc2ccc(C(F)(F)F)cc2Cl)ccc1[N+](=O)[O-] (stereo not drawn) | – | inactive | inactive | inactive | inactive | – | inactive | inactive | inactive | inactive | 9.92 µM (active) | 14.3 µM (active) | – | – | –
COC(=O)NS(=O)(=O)c1ccc(N)cc1 | inactive | inactive | inactive | inactive | inactive | inactive | inactive | inactive | inactive | inactive | – | – | – | – | –
COCc1cnc(C2=NC(C)(C(C)C)C(=O)N2)c(C(=O)O)c1 (stereo not drawn) | inactive | – | inactive | inactive | inactive | inactive | inactive | inactive | inactive | inactive | – | – | – | – | –
CS(=O)(=O)c1ccc(C(=O)C2C(=O)CCCC2=O)c([N+](=O)[O-])c1 | inactive | inactive | inactive | inactive | inactive | inactive | inactive | inactive | inactive | inactive | – | – | – | – | –
Clc1cccc(C(Cl)(Cl)Cl)n1 | inactive | – | inactive | inactive | inactive | inactive | inactive | inactive | inactive | inactive | – | – | – | – | –
CC(C)(C)C(=O)C(Oc1ccc(Cl)cc1)n1cncn1 (stereo not drawn) | inactive | inactive | inactive | inactive | inactive | inactive | inactive | inactive | inactive | inactive | – | – | – | – | –
COCC(=O)N(c1c(C)cccc1C)C(C)C(=O)OC (stereo not drawn) | inactive | – | inactive | inactive | inactive | inactive | inactive | inactive | inactive | inactive | – | – | – | – | –
CC(C)C1(C)N=C(c2ncccc2C(=O)O)NC1=O (stereo not drawn) | inactive | – | inactive | inactive | inactive | inactive | inactive | inactive | inactive | inactive | – | – | – | – | –
CC(C)Nc1nc(Cl)nc(NC(C)C)n1 | – | – | inactive | inactive | inactive | inactive | inactive | inactive | inactive | inactive | 27.2 µM (active) | – | – | – | –
COC(=O)N(C(=O)N1CO[C@@]2(C(=O)OC)Cc3cc(Cl)ccc3C2=N1)c1ccc(OC(F)(F)F)cc1 | – | – | inactive | inactive | – | – | inactive | – | inactive | inactive | 20.5 µM (active) | 40 µM (active) | 47.9 µM (active) | 10 µM (active) | –
CCOP(=S)(OCC)Oc1nc(Cl)n(C(C)C)n1 | inactive | inactive | inactive | inactive | – | – | inactive | inactive | inactive | inactive | – | 1.82 µM (active) | 12.2 µM (active) | – | –
CC1(C)C(C=C(Cl)Cl)C1C(=O)OC(C#N)c1cccc(Oc2ccccc2)c1 (stereo not drawn) | – | inactive | inactive | inactive | inactive | – | inactive | inactive | inactive | inactive | 50 µM (active) | 50 µM (active) | – | – | –
CCNC(=O)NC(=O)C(C#N)=NOC | – | – | inactive | inactive | – | inactive | inactive | inactive | inactive | inactive | 50 µM (active) | – | 74.2 µM (active) | – | –
CCC(C)n1c(=O)[nH]c(C)c(Br)c1=O (stereo not drawn) | – | inactive | inactive | inactive | – | – | – | – | inactive | – | 21.1 µM (active) | 50 µM (active) | 19.2 µM (active) | 7.04 µM (active) | 31.8 µM (active)
CCN(CC)C(=O)C(C)Oc1cccc2ccccc12 (stereo not drawn) | – | – | inactive | inactive | – | inactive | inactive | inactive | inactive | inactive | 76.5 µM (active) | – | 70.1 µM (active) | – | –
COc1cc(Cl)c(OC)cc1Cl | inactive | inactive | inactive | inactive | inactive | inactive | inactive | – | inactive | inactive | – | – | – | – | –
Cc1nc(N(C)C)nc(OC(=O)N(C)C)c1C | inactive | – | inactive | inactive | inactive | inactive | inactive | inactive | inactive | inactive | – | – | – | – | –
COP(=S)(OC)SCn1nnc2ccccc2c1=O | inactive | – | inactive | inactive | inactive | inactive | inactive | inactive | inactive | inactive | – | – | – | – | –
